The source of these data is PubChem BioAssay (Tox21).

A short description of assay [1]: qHTS assay to identify small molecule agonists of the vitamin D receptor (VDR) signaling pathway - cell viability counter screen (AID 743224). Also: nearly all actives have a fitted effect of over 50% in size. Also: potency is read from the fitted curve at half-maximal effect. The procedure, abridged:
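In parallel with the bla FRET readout, cytotoxicity toward VDR-bla cells after 16 h compound exposure was assessed by CellTiter-Glo, with luminescence recorded after a 30 min room-temperature incubation.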

The nature of assay [2]: qHTS assay to identify small molecule antagonists of the vitamin D receptor (VDR) signaling pathway - cell viability counter screen (AID 743225). Also: % is scaled to controls: 0 for no effect and ±100 for the full control effect; nearly all actives have a fitted effect of over 50% in size. The method in brief: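 Parallel cytotoxicity test: VDR-UAS-bla HEK 293T, 3 nM (final) 1-alpha,25-dihydroxyvitamin D3 with test compound, 16 h, 37C. Endpoint is CellTiter-Glo luminescence in the same wells.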
In general terms: Quantitative high-throughput screening tests each substance at several concentrations.

Assay [3] is described as follows: qHTS assay to identify small molecule agonists of the NFkB signaling pathway (AID 1159509; active = well fitted curve in the direction sought with a large enough effect in the signal ratio in the repeat runs, not every such curve was filed as active; the % refers to the signal ratio; also: series mostly up to about 61 µM; % is scaled to controls: 0 for no effect and ±100 for the full control effect). The procedure, abridged: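 Readout: FRET fluorescence, 405 nm excitation, 460/530 nm emission; beta-lactamase expression disrupts FRET. Cells: ME-180 stably carrying NF-kB-driven bla reporter. Compound exposure 5 hr, 37 C, 5% CO2.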
A short description of assay [4]: qHTS assay to identify small molecule agonists of the endoplasmic reticulum stress response signaling pathway (AID 1159516; active = well fitted activation curve with a large enough effect in the signal ratio in the repeat runs, not every such curve was filed as active; the % refers to the signal ratio; also: % is scaled to controls: 0 for no effect and ±100 for the full control effect). The method in brief:
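Beta-lactamase expression from the ER stress response element in HeLa reporter cells is quantified with the LiveBLAzer B/G FRET substrate, read at 405 nm excitation after 2 hr at room temperature, following 5 hr compound treatment at 37 C.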

A short description of assay [5]: qHTS assay to identify small molecule agonists of the endoplasmic reticulum stress response signaling pathway - cell viability counter screen (AID 1159517; calls by dose curve; also: series mostly up to about 61 µM; % is scaled to controls: 0 for no effect and ±100 for the full control effect; nearly all actives have a fitted effect of over 50% in size). The procedure, abridged: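 After overnight attachment, ESRE-bla HeLa cells were treated with Tox21 library compounds for 5 hr. CellTiter-Glo luminescence, read 30 min post-addition at room temperature, reported viability.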

Assay [6] in a line: qHTS assay to identify small molecule antagonists of the retinoid-related orphan receptor gamma (ROR-gamma) signaling pathway - cell viability counter screen (AID 1159520). Also: nearly all actives have a fitted effect of over 50% in size. Also: potency is read from the fitted curve at half-maximal effect. The procedure, abridged:
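Cytotoxicity was read from cellular ATP (CellTiter-Glo luminescence) after 16 hr at 37 C with 1 uM doxycycline induction. The inducer was added 2 hr after compound transfer to Tet-on ROR gamma CHO cells.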

Assay [7] can be described thus: qHTS assay to identify small molecule agonists of the AP-1 signaling pathway - cell viability counter screen (AID 1159525; calls by dose curve; also: nearly all actives have a fitted effect of over 55% in size). The method in brief: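 Intracellular ATP by Cell Titer Glo luminescence (30 min, RT) in the same ME-180 AP-1-bla wells after the 5 h compound exposure at 37 °C. Normalised to tetra n-octyl ammonium bromide and DMSO controls.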
The nature of assay [8]: qHTS assay to identify small molecule agonists of the AP-1 signaling pathway (AID 1159526; calls by dose curve; also: % is scaled to controls: 0 for no effect and ±100 for the full control effect).
Assay [9] in a line: qHTS assay to identify small molecule antagonists of the retinoic acid receptor (RAR) signaling pathway (AID 1159552; also: nearly all actives have a fitted effect of over 50% in size; also: potency is read from the fitted curve at half-maximal effect). The procedure, abridged:
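C3RL4 RARE-luc cells, overnight plating; retinol 1 uM final added right after compound; 6 hr 37 C; luciferase read at 30 min RT.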

In assay [10] the target is Nuclear receptor ROR-gamma (Homo sapiens) (UniProt P51449). As to the kind of experiment: qHTS assay to identify small molecule antagonists of the retinoid-related orphan receptor gamma (ROR-gamma) signaling pathway (AID 1159521; also: nearly all actives have a fitted effect of over 50% in size; also: potency is read from the fitted curve at half-maximal effect). The method in brief:
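Decreased RORE-driven luciferase luminescence indicates antagonism. Tet-on RORγ CHO cells received compound, then 1 uM final doxycycline 2 h later; signal read after 16 h incubation.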

Assay [11] in a line: qHTS assay to identify small molecule antagonists of the retinoid acid receptor (RAR) signaling pathway - cell viability counter screen (AID 1159551). Also: % is scaled to controls: 0 for no effect and ±100 for the full control effect; nearly all actives have a fitted effect of over 35% in size. The procedure, abridged: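 Viability of C3RL4 cells is quantified from ATP by luminescence after 6 h treatment at 37 C with compounds and 1 uM retinol.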
Assay [12] in a line: qHTS assay to identify small molecule agonists of the retinoic acid receptor (RAR) signaling pathway (AID 1159553). Also: potency is read from the fitted curve at half-maximal effect. The method in brief:
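Compounds dissolved in DMSO were pinned onto C3RL4 cells seeded the previous day, and plates were held 6 hr at 37 C. RARE-driven luciferase output was then read by luminescence.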

Assay [13] can be described thus: qHTS assay to identify small molecule antagonists of the estrogen related receptor (ERR) signaling pathway - cell viability counter screen (AID 1224818). Also: series mostly up to about 46 µM; % is scaled to controls: 0 for no effect and ±100 for the full control effect. The method in brief: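 Cytotoxicity check run alongside the ERR antagonist screen: cells exposed to test compounds 17.5 h at 37 C, viability taken as CellTiter-Fluor fluorescence intensity.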
Assay [14] can be described thus: qHTS assay to identify small molecule antagonists of the estrogen related receptor signaling pathway with the pleiotropic PPARgamma coactivator (PGC) cell viability counter screen (AID 1224822). The procedure, abridged: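 Viable cell signal (CellTiter-Fluor, 30 min, 37 C/5% CO2) was measured in PGC/ERR cells after a 17.5 h compound incubation.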
Assay [15] can be described thus: qHTS assay to identify small molecule agonists of the RXR signaling pathway - cell viability counter screen (AID 1159529). The method in brief: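 In this parallel viability measure, GeneBLAzer RXR-alpha HEK 293T cells (2% charcoal-stripped FBS) were given a 5 hr preincubation, treated with compounds 16 hr at 37 C, and read by CellTiter-Glo luminescence.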
The target in assay [16] is Retinoic acid receptor RXR-alpha (Homo sapiens) (UniProt P19793). As to the kind of experiment: qHTS assay to identify small molecule agonists of the RXR signaling pathway (AID 1159527; calls by dose curve; also: % is scaled to controls: 0 for no effect and ±100 for the full control effect; nearly all actives have a fitted effect of over 35% in size). The method in brief:
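16 hr incubation of compound-treated RXR-alpha-UAS-bla HEK 293T cells (2% charcoal-stripped FBS, 37 C) preceded a 2 hr room-temperature LiveBLAzer FRET substrate step and blue/green fluorescence measurement.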

Assay [17] is described as follows: qHTS assay to identify small molecule antagonists of the estrogen related receptor (ERR) signaling pathway (AID 1224819). The procedure, abridged: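 ERR reporter cells were plated at 2,000 cells/well and left 6 h at 37 C/5% CO2 before pin-tool transfer of compounds in DMSO. After 18 h at 37 C, One-Glo was added and luminescence was read 30 min later at room temperature.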

Assay [18] can be described thus: qHTS assay to identify small molecule agonists of the estrogen related receptor (ERR) signaling pathway (AID 1224820). Also: % is scaled to controls: 0 for no effect and ±100 for the full control effect. The procedure, abridged:
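Luminescence readout (One-Glo, 30 min RT) from NTP-supplied ERR cell line exposed to compounds for 18 h at 37 C. Cells seeded 2,000 per well and pre-incubated 6 h before pin-tool compound transfer.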

Assay [19] has as its system estrogen-related receptor alpha (ERRalpha) with PGC-1alpha coactivator, human. Description: qHTS assay to identify small molecule antagonists of the estrogen related receptor signaling pathway with the pleiotropic PPARgamma coactivator (PGC) (AID 1224821; calls by dose curve). The method in brief:
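PGC/ERR reporter cells; 6 h pre-incubation 37 C/5% CO2; pin-tool compound in DMSO, 18 h 37 C; One-Glo added, 30 min RT; luminescence read. qHTS antagonist mode.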

The structures appear in SMILES notation. “And” between values parts separate entries of the source, which are not always exact repeats. Equal values may be shown once. Results filed as inconclusive are left out. A structure can be active in one record and inactive in another. The source made the active and inactive calls. Unless noted, calls follow the shape of the dose curve; as a rule, active = well fitted curve in the direction sought with a large enough effect in the repeat runs; inconclusive = weak or mixed curves; inactive = no such curve, though single readings can be large; an effect the other way counts as inactive or inconclusive.

Retinoic acid receptor RXR-alpha (Homo sapiens), sequence (P19793 whole entry, looked up): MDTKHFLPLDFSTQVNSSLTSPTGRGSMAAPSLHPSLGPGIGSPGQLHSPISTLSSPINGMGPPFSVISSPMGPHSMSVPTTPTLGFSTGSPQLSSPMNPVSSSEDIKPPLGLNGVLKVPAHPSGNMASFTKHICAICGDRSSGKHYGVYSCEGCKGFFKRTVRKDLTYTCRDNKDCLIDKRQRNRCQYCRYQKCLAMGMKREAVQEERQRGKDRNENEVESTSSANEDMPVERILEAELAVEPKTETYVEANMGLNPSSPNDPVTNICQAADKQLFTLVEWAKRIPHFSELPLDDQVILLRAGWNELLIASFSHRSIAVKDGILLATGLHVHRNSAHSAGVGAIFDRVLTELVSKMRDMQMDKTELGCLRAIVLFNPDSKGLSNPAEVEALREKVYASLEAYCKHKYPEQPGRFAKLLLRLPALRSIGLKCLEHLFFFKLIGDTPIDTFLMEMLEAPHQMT

On to `CCC(C(=O)OCCOCCN(CC)CC)c1ccccc1` (centres undefined), for which the Potency result in assay [1], in [2], in assay [6] and in assay [9] was “inactive” each time. Also, the result in assay [3], in assay [4], in assay [5], in assay [7] and in assay [8] was inactive.
For the compound `Cc1oncc1C(=O)Nc1ccc(C(F)(F)F)cc1`, the Potency is 38.9 µM (active) and inactive in assay [1]; 3.06 µM (active) and 2.98 µM (active) in assay [12]. Also, the Potency entry in assay [2], in [6], in assay [10], in assay [11] and in assay [9] was “inactive” throughout. Further, the compound was classed as inactive in [3], in assay [7], in [8], in assay [13] and in assay [14].
Turning to `COC(=O)c1cc(S(N)(=O)=O)ccc1OC`, the Potency result in assay [1], in assay [2], in assay [6], in assay [10], in [15] and in assay [11] was “inactive” each time. Moreover, the Potency result in assay [9] and in assay [12] was “inactive” throughout. The outcome in [3], in [4], in assay [7] and in [8] was inactive.
Consider `O=C(CCCCCCC(=O)Nc1ccccc1)NO`, for which the Potency entry in assay [1], in assay [16] and in [11] was “inactive” each time. Also, the outcome in assay [3], in assay [4], in assay [5], in assay [7] and in assay [8] was inactive. Besides, the Potency in assay [6] is 7.5 µM (active).
With `COc1cc2c(cc1OC)-c1cc(=Nc3c(C)cc(C)cc3C)n(C)c(=O)n1CC2`, the Potency entry in assay [2], in assay [6], in assay [11], in [9] and in assay [19] was “inactive” throughout. For the same compound, the compound was classed as inactive in [3], in assay [5], in [7], in [8], in assay [13] and in assay [18]. Also, the Potency in [17] was 17.4 µM (active).
Regarding `CCCCCCCCSCCO`, the Potency entry in assay [1], in assay [2], in [6], in assay [10], in assay [16] and in assay [15] was “inactive” each time. Also, the Potency result in assay [11], in [9] and in [12] was “inactive” each time. Moreover, the compound was classed as inactive in assay [3], in assay [7] and in [8].
In the case of `NC(=O)Nc1ccc(Cl)cc1`, the Potency result in assay [1], in assay [2], in assay [6], in assay [15] and in [11] was “inactive” each time. For the same compound, the outcome in [3], in assay [4], in [5], in [7] and in assay [8] was inactive.
With `COCCOC`, the Potency entry in assay [1], in assay [2] and in assay [12] was “inactive” throughout. Also, the compound was called inactive in assay [3], in assay [4], in assay [5] and in assay [7]. Moreover, the Potency in assay [10] is 41.3 µM (active); in [9], 6.54 µM (active).
As to `Cc1occc1C(=O)Nc1ccc(C(=O)N2CCC(F)(F)/C(=C\C(=O)N3CCC(N4CCCCC4)CC3)c3ccccc32)cc1`, the Potency result in [1], in [2], in assay [6], in [11], in assay [9] and in assay [12] was “inactive” each time. Also, the outcome in assay [3], in [4], in assay [5] and in assay [7] was inactive.
On to `N#C/C(=C1\SCC(c2ccccc2Cl)S1)n1ccnc1` (centres undefined), for which the Potency result in assay [1], in [6], in assay [15], in [9] and in assay [12] was “inactive” in each case. Moreover, the result in [3], in [4], in assay [5], in [7] and in [8] was inactive.
With `C(=C\c1ccccc1)/CN1CCN(C(c2ccccc2)c2ccccc2)CC1`, in [2], the Potency result was “inactive”. The result in assay [3], in assay [4], in assay [5], in assay [7], in [13] and in assay [14] was inactive.
Take `O=[N+]([O-])c1cccc(S(=O)(=O)NCCNS(=O)(=O)c2cccc([N+](=O)[O-])c2)c1`: the Potency result in [1], in assay [2], in assay [6], in assay [15] and in assay [11] was “inactive” in each case. Besides, the compound was classed as inactive in assay [3], in [4], in assay [5], in [7] and in assay [8].
In the case of `CC1CN(c2cc3c(cc2F)c(=O)c(C(=O)O)cn3-c2ccc(F)cc2F)CCN1` (centres undefined), the activity change, negative = cytotoxicity in [1] was -0.741% [at 5.95 µM] (inactive); in assay [5] it was 10.1% [at 6.95 µM] (inactive); in [15], -4.54% [at 6.97 µM] (inactive); in assay [11] it was 0.772% [at 8.39 µM] (inactive). Also, the activation in assay [3] was 0.411% [at 6.95 µM] (inactive); in [4], -0.328% [at 6.95 µM] (inactive); in [8], 2.03% [at 6.97 µM] (inactive); in assay [16], -0.207% [at 6.98 µM] (inactive). In addition, the activity, negative = cytotoxicity in [6] is 3.27% [at 8.39 µM] (inactive). In addition, in assay [7], the viability change, negative = cytotoxic was -6.8% [at 6.97 µM] (inactive).
As for `O=C(O)c1snc(Cl)c1Cl`, the Potency result in assay [1], in assay [2], in assay [6], in assay [15] and in assay [11] was “inactive” each time. Also, the compound was classed as inactive in [3], in assay [4], in assay [5], in assay [7] and in assay [8].
In the case of `CCOC(=O)/C=C/C(=O)O`, the Potency entry in [1], in assay [6] and in [11] was “inactive” in each case. Moreover, the compound was classed as inactive in assay [3], in [4], in [5], in assay [7] and in assay [8].
On to `Fc1ccccc1[C@@H](F)COC1CCC(Nc2ncnc3[nH]ncc23)CC1` (some centres undefined), for which the compound was classed as inactive in assay [3], in assay [4], in [5], in assay [7] and in [8]. The Potency in assay [10] is 12.2 µM (active). Also, the Potency result in [11], in [9] and in assay [12] was “inactive” each time.
